PNC inhibitor: High Content Assay for Compounds that inhibit the Assembly of the Perinucleolar Compartment. PC3M PTB-GFP, PNC prevalence imaging, 16 h; hits give low values. activity change (PNC), negative = inhibition, % at 10 µM. 3.1% of 140,000 active;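 active = readout at or below -70, meaning at least 70% loss of cells showing the perinucleolar compartment, a nuclear body marking cancer cells; inconclusive = readout between -30 and a set limit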;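 also: plate controls were DMSO wells for no effect and camptothecin positive control wells for full effect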
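Read-out is percentage of cells bearing a perinucleolar compartment, from automated 20x imaging of fixed, Hoechst-stained PC3M PTB-GFP cells. Cells were seeded 4 h, then exposed 16 h to compound (23 nl of library stock) in duplicate plates.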
HPGD inh: qHTS Assay for Inhibitors of HPGD (15-Hydroxyprostaglandin Dehydrogenase); 15-hydroxyprostaglandin dehydrogenase [NAD(+)] (Homo sapiens), P15428; purified HPGD, NADH fluorescence kinetic, PGE2 substrate; Potency, µM, for inactives: top-dose activity change, negative = inhibition, hits mostly inhibitors; 4.3% of 150,000 active; also: potency is read from the fitted curve at half-maximal effect
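20 nM HPGD preincubated 15 min at room temperature with compound in 50 mM Tris-HCl pH 8, 0.01% Tween 20. Started with 1 mM NAD+ and 30 uM prostaglandin E2; NADH fluorescence (360/450 nm) read 5 times over 30-s intervals, last minus first.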
ALDH1A1 block: qHTS Assay for Inhibitors of Aldehyde Dehydrogenase 1 (ALDH1A1). Purified ALDH1A1, NADH fluorescence, propionaldehyde substrate. Aldehyde dehydrogenase 1A1 (Homo sapiens), P00352. Potency, µM (titrated, usually from 75.3 µM), without a hit: at the top dose activity, negative = inhibition, usual class: inhibitors. 7.3% of 220,000 active;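 also: potency is read from the fitted curve at half-maximal effect; plate controls were no enzyme wells and a reference inhibitor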
Target sequence (P00352 whole entry, looked up): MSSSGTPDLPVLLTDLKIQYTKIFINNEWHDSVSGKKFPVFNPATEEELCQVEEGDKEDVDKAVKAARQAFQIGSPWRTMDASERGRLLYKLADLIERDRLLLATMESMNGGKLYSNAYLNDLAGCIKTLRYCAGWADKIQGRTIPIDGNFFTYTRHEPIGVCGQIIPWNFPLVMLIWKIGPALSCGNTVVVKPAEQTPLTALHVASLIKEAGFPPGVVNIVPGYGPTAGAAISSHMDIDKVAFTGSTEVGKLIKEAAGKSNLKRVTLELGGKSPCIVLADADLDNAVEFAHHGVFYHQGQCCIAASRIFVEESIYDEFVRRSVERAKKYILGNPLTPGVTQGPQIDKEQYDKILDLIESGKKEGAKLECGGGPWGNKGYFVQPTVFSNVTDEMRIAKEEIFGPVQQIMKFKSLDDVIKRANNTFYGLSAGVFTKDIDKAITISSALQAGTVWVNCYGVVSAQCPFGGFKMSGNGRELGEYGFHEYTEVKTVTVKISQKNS
* marks the source's active call; other numbers are inactive results; i = inactive; ? = inconclusive; · = no result shown; ! = a repeat was not active. Hits are enriched below; roughly 11% of the tested compounds scored in any of these assays. Unless noted, calls follow the shape of the dose curve; as a rule, active = well fitted inhibition curve with a large enough effect (not every such curve was filed as active); inconclusive = small, poorly fitted or top-dose-only effect, or another doubt; inactive = no such curve, though single readings can be large or run the other way. Unless noted, % is scaled to controls: 0 for no effect and ±100 for the full control effect.

SMILES | PNC inhibitor | HPGD inh | ALDH1A1 block
COc1ccc(-n2c(=O)c(-c3ccc(F)cc3)nc3cncnc32)cc1 | · | · | -9%
O=C(CN1NS(=O)(=O)c2ccccc2C1=O)Nc1ccccc1OC(F)F | 6 | -8% | -19%
OCC(O)C(O)C(O)C(O)C(O)CO (stereo unspecified) | · | -8% | -7%
Cc1nc(C)c(C(=O)NCc2ccccc2Cl)o1 | -14 | 25µM* | 22µM*
Cc1ccc(S(=O)(=O)N(C)c2c(C)ccc(S(N)(=O)=O)c2C)cc1 | · | · | -6%
Cc1ccc(C)c2[nH]c(=O)c(CN(Cc3ccco3)C(=S)NCC3CCCO3)cc12 (stereo unspecified) | · | · | 20µM*
CCCSc1nc(C)c(-c2csc(C(C#N)=C3CCCC3)n2)cc1C#N | ? | -29% | 22µM*
CCOc1cc(C(=O)CCC(=O)OCC(=O)Nc2ccc(C)c(S(=O)(=O)N(C)C)c2)ccc1O | · | · | 28µM*
O=C(NC(=S)N1CCOCC1)c1ccc([N+](=O)[O-])cc1 | -27 | -12% | -11%
Cc1cc2c(c(=O)n1C)C(Cc1ccccc1)C(C#N)=C(N)O2 (stereo unspecified) | 32 | ? | ?
O=C(CNS(=O)(=O)c1cccc2nonc12)NCc1ccc(F)cc1 | 29 | -3% | ?
CCOc1ccc(C(=O)COc2ccc(NC(C)=O)cc2)cc1 | 2 | -21% | 0%
CSC1=NCCN1C(=O)Cc1cccs1 | -11 | -14% | -6%
C=CCn1c(SCC(=O)NCCOC)nnc1-c1cc2c(s1)CCC(CC)C2 (stereo unspecified) | -20 | 18µM* | ?
CC(C)(C)NC(=O)C(OC(=O)c1cccs1)c1ccc(C#N)cc1 (stereo unspecified) | · | · | 7%
CC(=O)N1C(=O)CC(C)N(C(C)=O)c2ccc([N+](=O)[O-])cc21 (stereo unspecified) | ? | -8% | 4%
Cc1cc(=O)[nH]c(SCC(=O)Nc2nc(-c3ccccc3)c(-c3ccccc3)o2)n1 | 24 | ? | i
O=C(/C=C/c1ccccc1)NC(NC(=S)Nc1cc(Cl)ccc1Cl)C(Cl)(Cl)Cl (stereo unspecified) | -14 | -8% | 22µM*
Nc1ncnc2c1c(I)cn2C1OC(CO)C(O)C1O (stereo unspecified) | · | -8% | 8.9µM*!
COC(=O)c1sc(NC(=O)/C=C/c2ccc(C)o2)nc1C | -19 | 5% | ?
O=C(/C=C/c1ccccc1)NCCC1=CCCCC1 | 58 | 28µM* | -1%
O=C(COC(=O)c1ccccn1)Nc1ncc(C(F)(F)F)cc1Cl | -14 | -15% | ?
O=C(c1ccc(N2CCCC2=O)cc1)N1CCOCC1 | -85* | 22µM* | 19%
O=C1COc2ccc(C(=O)c3ccccc3C(=O)NCc3ccco3)cc2N1 | -10 | -4% | 7%
CCOC(=O)Nc1ccc([N+](=O)[O-])cc1C | -11 | · | -8%
SMILES | PNC inhibitor | HPGD inh | ALDH1A1 block
S=c1[nH]nc(-c2ccncc2)n1Cc1ccco1 | 23 | -11% | ?
O=C(CSc1cccc[n+]1[O-])Nc1cc([N+](=O)[O-])ccc1Cl | · | · | -13%
COCCNC(=O)C(c1c[nH]c2ccccc12)N(C(=O)c1snc(C(N)=O)c1N)c1cccc(OC)c1 (stereo unspecified) | · | · | 4%
CC(C)c1ccccc1NC(=O)C1CN(S(=O)(=O)c2ccccc2)CCN1S(=O)(=O)c1ccccc1 (stereo unspecified) | -10 | -9% | -16%
COCCNC(=O)CSc1nc2cc(OC)c(OC)cc2c(=O)n1Cc1ccco1 | ? | -14% | 2.2µM*
O=C(N/N=C/c1ccc(N2CCCCC2)o1)c1ccccc1[N+](=O)[O-] | 3 | 10µM* | ?
COc1cc(C(=O)NC2CCN(Cc3nnnn3Cc3cccs3)CC2)cc(OC)c1OC | -16 | -7% | 8.9µM*
CC(=O)OCC1(C)CN(c2ccccc2)NC1=O (stereo unspecified) | · | · | 10µM*
Cc1ccc(C)c(NC(=S)NCc2ccc3[nH]c4c(c3c2)CCCC4)c1 | -16 | -21% | -14%
CCC(C)(C)n1nnnc1C(c1ccc2ncccc2c1)N1CCN2CCCC2C1 (stereo unspecified) | 11 | -11% | 7%
CCN(CC)C(=O)c1cc2sc3ccccc3c2s1 | 4 | 7.9µM* | ?
O=C1/C(=C/c2cccnc2)SC(=S)N1c1ccc(F)cc1 | ? | -6% | ?
Cc1nn(-c2ccccc2)c2sc(C(=O)OCc3nnc(-c4ccccc4)o3)cc12 | 31 | ? | ?
O=C(O)c1ccc(C(=O)c2ccc3c(c2)C(=O)N(Cc2ccco2)C3=O)cc1 | ? | 8.9µM* | 11µM*
O=C(N/C=N/OCc1cccc(C(F)(F)F)c1)N1OC[C@@H]2COc3ccc4ccccc4c3[C@@H]21 | ? | -20% | -13%
CCOC(=O)c1cnc2c(C)c(C)ccc2c1Nc1ccc(S(=O)(=O)Nc2ncccn2)cc1 | 46 | -25% | 3%
